High-throughput results deposited in PubChem BioAssay by Broad Institute.
Shown is part of a subset that was picked to be rich in hits.
Tgondii IFNg – inhibitors of Toxoplasma gondii growth with IFN-gamma. Toxoplasma gondii growth in IFN-gamma-treated host cells; active compounds read low. activity change, negative = inhibition, % (test concentration not listed). 69,000 compounds, 3.8% hits. AID 1259416; in the data active = activity change below about -70%, passing the limit was not always enough;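 note: host cells are HeLa cells infected with Toxoplasma gondii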
A number is an active result; 0 = inactive.

SMILES	Tgondii IFNg
O=C(/C=C/c1ccccc1)NC(NC(=S)Nc1ccc(Cl)cc1)C(Cl)(Cl)Cl (centres undefined)	-78
Cc1cccc(NC(=O)N2CCC(c3nc(C(=O)N4CCCC4)c(C)o3)CC2)c1	0
Cc1ccc(Nc2nc(C(=O)NCc3ccco3)nc3ccccc23)cc1	0
CN1CCN(C2=Cc3ccccc3Oc3ccc(Cl)cc32)CC1	0
Cc1cccnc1CC(C)Nc1cc(N2CCOCC2)nc(N)n1 (centres undefined)	0
Cn1cnc2cc(C(=O)Nc3ccc4c(c3)nc(C(F)(F)F)n4C)ccc21	0
COc1ccc(-c2nc(C)c(CCNS(=O)(=O)c3ccc(-c4ccccc4)cc3)s2)cc1OC	-118
CS(=O)(=O)N1C[C@H]2COC[C@@]2(C(=O)NCc2ccccn2)C1	0
Cc1ccc(Nc2ncnc3c2cnn3-c2ccc(Cl)cc2)cc1	0
C[C@H](CO)N1C[C@H](C)[C@@H](CN(C)C(=O)Nc2ccccc2F)Oc2cc(Br)ccc2S1(=O)=O	0
CSc1ccc(C2c3[nH]c4ccccc4c3CCN2C(=O)c2ccc(C)cc2)cc1 (centres undefined)	0
COc1ccc(CN(C)C[C@H]2OCCCC[C@H](C)Oc3ccc(NC(=O)C4CCCCC4)cc3C(=O)N([C@@H](C)CO)C[C@@H]2C)cc1	0
Cc1cnc(Nc2cccc(C3CCCN3C(=O)CCOc3ccccc3C)n2)s1 (centres undefined)	0
O=C(c1ccc(-c2ccccc2)cc1)N1CCN(C2CC3CCC2C3)CC1 (centres undefined)	0
C[C@H]1CN([C@@H](C)CO)C(=O)c2cc(C#CC3(O)CCCC3)cnc2O[C@@H]1CN(C)S(=O)(=O)c1cccc(F)c1	-112.0
CCCc1cc(C(=O)N2CCCC(c3[nH]ncc3-c3ccccc3)C2)ccn1 (centres undefined)	0
COc1ccc(-c2ccc(Nc3ccc(C(=O)N4CCCCCC4)cc3)nn2)cc1	-83.6
Fc1cccc(CNc2nc(-c3nnc(-c4ccc(Cl)cc4)o3)nc3ccccc23)c1	0
C=CCO[C@H]1CCN(Cc2nccn2C)[C@H]1Cc1cccnc1	0
O=C(Nc1ccccc1Cl)c1c(O)c2cccnc2n(-c2cccc(F)c2)c1=O	-87.0
O=c1[nH]c2ccccc2c(O)c1-c1nc(-c2ccc(Cl)c(F)c2)no1	0
O=C(c1cnc(Nc2ccccc2)nc1)N1CC(c2ccncc2)C1	0
O=C(Nc1ccc(-c2nc(-c3ccccc3)co2)cc1)c1cccc(Cl)c1	0
CN(C)Cc1noc2c1CN(Cc1ccoc1)CC2	0
COc1ccc(N2CCN(C(=O)c3cc4cccnc4n(Cc4ccc(F)cc4)c3=O)CC2)cc1	0
SMILES	Tgondii IFNg
CCc1ccc(Nc2nc(C(=O)NCc3ccc(OC)cc3)nc3ccccc23)cc1	0
c1ccc(-c2nnc3n2C2(CCCCC2)Cc2ccccc2-3)cc1	0
Cc1ccc(N2CCC(N(C)Cc3snnc3C)CC2)cc1	0
Cc1onc(-c2ccccc2)c1C(=O)Nc1cccnc1	0
CCn1c(SCc2cccnc2)nnc1C1CCCN(C(=O)C2CCC(OC)CC2)C1 (centres undefined)	0
COc1ccc(-c2nc3c(s2)CN(S(=O)(=O)c2ccc(C(C)C)cc2)CC3)cc1	0
Cc1cccc(Nc2nc(C(=O)NCc3ccc(N(C)C)cc3)nc3ccccc23)c1	-78
Cc1cc(C)n(-c2ncc(S(=O)(=O)C(C)(C)C)c(N)n2)n1	0
CCc1ccc(Nc2nc(C(=O)NCc3ccc(C)cc3)nc3ccccc23)cc1	0
COc1ccc(C(=O)N2C[C@@H]3[C@H](c4ccccc42)[C@H](CO)N3Cc2ccccc2Cl)cc1	0
C[C@H]1CN([C@@H](C)CO)C(=O)c2cc(C#Cc3ccccc3)cnc2O[C@H]1CN(C)C(=O)c1ccccc1	0
C=CCC(C)(C)CN(C)Cc1ncc[nH]1	0
Cc1cc(C)cc(NC(=O)CSc2nnnn2-c2ccc3c(c2)OCO3)c1	0
Cc1cccc(-c2ccc3cc(C(=O)CCN4CCOCC4)c(-c4cocn4)n3c2)c1	0
FC(F)(F)c1ccc(C2=NCCO2)cc1	0
O=C(Cn1ncc2c(N3CCCCC3)ncnc21)Nc1cccc(Cl)c1	0
CN(C)C(=O)CN1[C@@H]2CCN(c3ncc(F)cn3)CC[C@@H]2Oc2ccccc2S1(=O)=O	0
C#CC1(OCC(O)CN2CCN(c3ccccc3OC)CC2)CCCCC1 (centres undefined)	0
CCc1ccc(NC(=O)N2CCC3(CC2)NC(=O)c2ccccc2N3C)cc1	0
CCN(C)C(=O)c1cnc(-c2noc3cc(N4CCCCC4)ccc23)s1	0
CCOc1ccc(-c2nc3c(s2)CN(C(=O)Nc2ccccc2CC)CC3)cc1	0
O=C(NCCc1ccncc1)c1cc(Br)ccc1O	-75.8
CC(C)(C)NC(=S)N/N=C1/CCCc2occc21	-95.3
NC(=S)NN=C1Cc2ccccc2C1	0
O=C(c1ccc2ncnc(N3CCCC3)c2c1)N1CCCC1	0
SMILES	Tgondii IFNg
Cn1c(=O)c2c(nc(SCC(=O)Nc3nc(-c4cccs4)cs3)n2C)n(C)c1=O	-102.8
CC(C)c1ccc(NC(=O)c2csc(Cc3c(Cl)cccc3Cl)n2)cc1	-84
Cc1ccc(-c2coc(-c3ccc(NS(=O)(=O)c4ccc(C(C)C)cc4)cc3)n2)c(C)c1	0
CCOc1ccc2[nH]c(=O)c(CN(CCO)C(=O)c3cccs3)cc2c1	0
O=C(CC1COCCN1)NCc1csc2c1CCCC2 (centres undefined)	0
CNC(=O)[C@H]1CC2CN(C(=O)c3cnccn3)CC2N1C(C)=O (some centres undefined)	0
Cc1ccc(S(=O)(=O)NCCc2sc(-c3cccc(F)c3)nc2C)cc1C	0
Cc1cc(F)ccc1NC(=O)c1nc(Nc2ccccc2)c2ccccc2n1	0
Cc1nc(-c2ccc(Cl)cc2)sc1CCNC(=O)COc1ccccc1F	0
CCc1ccc(Nc2nc(C(=O)NCc3ccc(OC)c(OC)c3)nc3ccccc23)cc1	-79
COc1ccc2c3c(n(C)c2c1)[C@@H](CO)N(C(=O)Nc1ccc(F)cc1)CC31CCN(Cc2ccccn2)CC1	0
O=C1Cc2cc(-c3ccc4c(c3)OCO4)ccc2N1	-74.6
COC(=O)c1cc(C)nc2c1c(=O)nc(SCc1nc(-c3ccc(OC)cc3)oc1C)n2C1CC1	0
Cn1c2c(c3cc(-c4cccc5c4CCNC5)ccc31)CCCC2=O	-81
CN(C)c1ccc(CNC(=O)c2nc(Nc3ccc(F)cc3)c3ccccc3n2)cc1	0
Cc1nc2ccc(C(=O)Nc3nncs3)cc2s1	0
CC(=O)OC[C@@H](OC(C)=O)[C@@H](OC(C)=O)C1OC(=O)C2N(C(C)=O)C1SC2(C)C (some centres undefined)	0
Cc1ccc(-c2nc(C(=O)NCCN3CCOCC3)c3n2CCCCC3)cc1	0
COc1ccc(-c2nc(C)c(CCNS(=O)(=O)c3ccc(C)c(C)c3)s2)cc1OC	0
CC(C)CN1C(=O)CCc2cc(NS(=O)(=O)c3ccccc3F)ccc21	0
CC1=C(C(=O)NCc2ccc(F)cc2)C2(CCN(S(=O)(=O)c3cccs3)CC2)OC1=O	0
C[C@H](NC(=O)Cc1cc(F)cc(F)c1)C(=O)N[C@@H]1C(=O)N(C)c2ccccc2-c2ccccc21	-83
Cc1ccc(C)c(-n2c(C)cn3c4c(=O)n(CCN5CCOCC5)c(=O)n(C)c4nc23)c1	-76
C[C@@H]1CN([C@H](C)CO)C(=O)c2cc(N(C)C)ccc2O[C@H]1CN(C)Cc1ccc(Oc2ccccc2)cc1	0
CCOc1ccc(C(=O)Nc2ccc(-c3nc(Cn4cc(C)cn4)c(C)o3)cc2)cc1	-91
CN1CCN(C(=O)c2cc3n(n2)CCN(Cc2nccn2C)C3)CC1	0
CCOc1ccc(-c2nc3c(s2)CN(S(=O)(=O)c2ccccc2Cl)CC3)cc1	-88.5
